# In ChEMBL document CHEMBL3433997, “St. Jude Leishmania screening dataset” (2016):
# What was measured:
# Assay type in all cases: functional
# [1] = target: Solute carrier family 2, facilitated glucose transporter member 1 (Homo sapiens) (UniProt P11166); test: ST_JUDE_LEISH: Cytotoxicity at 2uM final concentration against transgenic Leishmania Mexicana promastigotes LmGLUT1 that are glucose transport deficient and complemented with the human glucose transporter GLUT1. Activity is measured by DNA content using SYBR green in vitro
# Sequence of Solute carrier family 2, facilitated glucose transporter member 1 (Homo sapiens) (P11166 whole entry): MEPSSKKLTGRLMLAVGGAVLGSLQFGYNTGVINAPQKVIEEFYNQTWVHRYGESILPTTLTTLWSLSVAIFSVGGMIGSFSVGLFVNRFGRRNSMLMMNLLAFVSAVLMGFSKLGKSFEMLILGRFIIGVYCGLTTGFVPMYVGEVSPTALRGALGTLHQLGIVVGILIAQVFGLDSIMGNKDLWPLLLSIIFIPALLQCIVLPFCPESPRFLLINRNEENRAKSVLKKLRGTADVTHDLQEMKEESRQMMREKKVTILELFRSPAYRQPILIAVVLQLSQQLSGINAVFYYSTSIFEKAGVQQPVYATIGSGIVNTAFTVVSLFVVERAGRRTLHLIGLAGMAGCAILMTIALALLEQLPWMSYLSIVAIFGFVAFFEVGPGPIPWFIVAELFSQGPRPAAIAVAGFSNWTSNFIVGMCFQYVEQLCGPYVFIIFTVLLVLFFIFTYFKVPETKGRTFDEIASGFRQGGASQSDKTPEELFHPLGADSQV
# [2] = target: Hexose transporter 1 (Plasmodium falciparum) (UniProt O97467); test: ST_JUDE_LEISH: Cytotoxicity at 2uM final concentration against transgenic Leishmania Mexicana promastigotes LmPfHT that are glucose transport deficient and complemented with the Plasmodium falciparum hexose transporter. Activity is measured by DNA content using SYBR green in vitro
# [3] = target: Glucose transporter (Leishmania mexicana) (UniProt O61059); test: ST_JUDE_LEISH: Cytotoxicity at 2uM final concentration against transgenic Leishmania Mexicana promastigotes LmGT2 that are glucose transport deficient and complemented with the L. Mexicana glucose transporter 2. Activity is measured by DNA content using SYBR green in vitro
SMILES,inhibition [1],inhibition [2],inhibition [3]
O=[N+]([O-])c1ccc2ncnc(Nc3ccc(F)c(Cl)c3)c2c1,2.27%,0.68%,2.32%
CNc1ccc(CNCc2cccc(-c3ccc(-c4nc5cccc(C)c5[nH]4)s3)c2)cc1,8.15%,5%,6.79%
COc1ccc(CNC2CCN(C)CC2)cc1-c1ccc(OC)c(S(=O)(=O)NCc2ccccc2)c1,1.01%,1.62%,0.01%
Cc1cc(N[C@@H](Cc2ccccc2)C(=O)NCc2cccc(F)c2)nc(Nc2ccccc2)n1,6.85%,7.5%,2.63%
COC(=O)c1cccc(CNCc2ccc(-c3cccc(-c4nc5cc(C(F)(F)F)ccc5[nH]4)c3)cc2)c1,11.9%,11%,11.5%
CCn1c(CN2CCN(Cc3ccccc3)CC2)nc2cc(NC(=O)c3cccs3)ccc21,1.2%,1.22%,-1.93%
CN(CCCCCNC(=O)/C=C/c1ccc(Cl)c(Cl)c1)CCc1c[nH]c2ccccc12,20.6%,20%,12.6%
Nc1c2c(nc3ccc(NC(=O)c4ccccc4)cc13)CCCC2,3.15%,2.68%,4.86%
Cc1c(OC(C)C)nc2ccccc2c1C(=O)N[C@H](c1cccc(F)c1)C1CC1,0.15%,-0.55%,-0.32%
Oc1cc(Nc2ccnc3cc(I)ccc23)ccc1F,1.98%,-0.07%,0.37%
N=C(N)Nc1cccc(NC(=O)Nc2cccc(NC(=N)N)c2)c1,6.92%,4.83%,3.86%
Cc1cnc(NC(=O)c2cn(-c3ccccc3)nc2-c2cccs2)s1,14.6%,13.2%,13.9%
CC(C)NC(=O)c1cccc(-c2cccc(OCCN3CCSCC3c3ccccc3)c2)c1 (stereo not given),10.4%,9.35%,8.53%
O=C(NC1CCCCN(Cc2ccccc2O)C1)c1ccc(-c2ccccc2)cc1 (stereo not given),2.73%,2.62%,2.4%
COc1ccc2c(c1)CCCC2C(C)NCC(O)c1cccc(C(F)(F)F)c1 (stereo not given),8.86%,5.98%,6.3%
O[C@H]1[C@H](OCc2ccc(-c3ccccc3)cc2)CC[C@@H]1N1CCCCC1,0.73%,1.54%,8.6%
O=C(NCC1CCC(C(=O)O)CC1)c1ccc(/C=C/C(=O)N2CCc3ccccc3C2c2ccc3c(c2)OCO3)cc1 (stereo not given),-0.02%,1.62%,0.31%
Cc1cccc2nc(-c3ccc(-c4cccc(CNCC5CCCO5)c4)s3)[nH]c12 (stereo not given),13%,11.4%,11.3%
CC(C)(CNC(=O)[C@@H]1CCCN(CCOc2ccc(Cl)cc2)C1)c1nc(-c2ccc(Cl)c(O)c2)c(-c2ccncc2)[nH]1,-1.34%,2.16%,0.11%
Cc1cccc2nc(-c3ccc(-c4cccc(CN5CCCC5CN)c4)s3)[nH]c12 (stereo not given),2.06%,-0.2%,-0.03%
CC(C)N1CCN(C(CN2CCN(CCCOc3cccc(-c4ccccc4)c3)CC2)c2ccc(F)cc2)CC1 (stereo not given),0.87%,2.77%,0.81%
O=c1cc(NCCCNCc2cccc3c2OC(F)(F)O3)[nH]c2ccccc12,2.3%,1.38%,1.85%
CC(C)(C)NC(=O)COC(=O)c1c2c(nc3ccccc13)C(=Cc1ccc3c(c1)OCO3)CCC2,1.65%,1.17%,0.48%
CCc1cn(CCS(C)(=O)=O)c2ccc(C(=O)N[C@@H](Cc3ccccc3)[C@H](O)CNC(C)(C)CCCC(C)C)cc12,5.26%,4.33%,6.22%

SMILES,inhibition [1],inhibition [2],inhibition [3]
CC(C)c1ccc(OCC(O)CN(C)C(C)C(O)c2ccccc2)c(Br)c1 (stereo not given),5.55%,12.5%,10.4%
N#Cc1ccc(-c2ccc(C(=O)NC3CCN(CCN4CCc5c(cccc5C(F)(F)F)C4)CC3)cc2)cc1,-0.45%,-0.02%,1.46%
Cc1cccc2nc(-c3ccc(-c4cccc(CNCc5cccc(N)c5)c4)cc3)[nH]c12,2.44%,2.16%,-1.02%
CCc1cn2c3c(cc(C(=O)N[C@@H](Cc4cc(F)cc(F)c4)[C@H](O)CNC4CC4)cc13)N(C)S(=O)(=O)CC2,3.44%,2.48%,3.48%
CC(=O)c1c[nH]c(C(=O)Nc2ccc(-c3cn4ccccc4n3)cc2)c1,11.8%,10.9%,10.2%
COCCNCc1cccc(C#Cc2cc3ncnc(Nc4ccc(OCc5cccc(F)c5)c(Cl)c4)c3s2)n1,5.28%,5.8%,3.62%
O=C(Nc1ccc(-c2ccccc2)cc1)Nc1cccc(Cn2ncc(N3CCCNCC3)c(Cl)c2=O)c1,1.74%,0.84%,0.04%
CC(C)c1ccc(C2CCN(CCCCNC(=O)c3ccc(NC(=O)c4ccc(C(F)(F)F)cc4)cc3)CC2)c(O)c1,4.75%,3.96%,1.92%
O=C(CCN1CCCCC1)Nc1ccc(Nc2nccc(NCC(O)c3ccccc3)n2)cc1 (stereo not given),-1.33%,-1.09%,-2.39%
FC(F)(F)c1ccccc1OCc1cc(-c2ccncc2)c(COc2ccccc2C(F)(F)F)cc1C1=CCNCC1,2.44%,2.17%,2.81%
CN(C(=O)c1snnc1-c1ccccc1)C1CCN(CCCCCNC(=O)/C=C/c2ccc(Cl)c(Cl)c2)CC1,3.47%,0.39%,3.46%
COc1cc2c(c(Cl)c1OC)CCN(Cc1ccccc1)CC2c1ccc(NC(=O)C(F)(F)F)cc1 (stereo not given),3.91%,2.68%,2.44%
CCOc1cc(C(=O)Nc2cccnc2)ccc1-c1nc2cc(Cl)c(Cl)cc2[nH]1,1.75%,0.16%,-0.85%
O=C(NCCNc1ccnc(Nc2ccc(F)cc2)n1)c1cc2ccccc2s1,5.85%,7.62%,0.69%
COc1cc(NC(=O)c2cccs2)c(OC)cc1NC(=O)Nc1cccc(Cl)c1,3.28%,3.25%,2.28%
O=C(Cc1ccccc1)NC(CCN1CCC(N(C2CC2)S(=O)(=O)c2cccc(C(F)(F)F)c2)CC1)c1ccc(Cl)c(Cl)c1 (stereo not given),5.55%,3.86%,3.73%
Cc1nc(C)c(-c2ccc(Oc3cccc(OC(F)(F)F)c3)cc2)c(O)c1Cl,2.22%,2.75%,2.84%
CC(C)NCc1cccc(-c2cccc(-c3nc4ccccc4[nH]3)c2)c1,-1.73%,0.59%,-1.69%
FC(F)(F)c1cccc2c(NN=Cc3ccccc3)ccnc12,2.7%,2.21%,1.42%
N#Cc1ccc(-c2ccc(C(=O)Nc3ccc4c(c3)CCN(C3CCC3)CC4)nc2)cc1,3.57%,3.06%,2.04%
COc1ccccc1CCNc1nc(C)cc(N[C@@H](CC(C)C)C(=O)NCCc2ccccc2)n1,2.53%,5.72%,2.57%
CS(=O)(=O)N1CC2(CCN(CCC(NC(=S)Nc3ccccc3)c3ccc(Cl)c(Cl)c3)CC2)c2ccccc21 (stereo not given),3.72%,1.67%,-0.39%
O=C1CCCN1CCCNCc1ccc(-c2ccc(-c3nc4cc(C(F)(F)F)ccc4[nH]3)cc2)cc1,3.36%,2.91%,2.6%
O=C(Nc1cccc(-c2ccc(CN3CCCC3)cc2)c1)c1cccc(Cl)c1,-0.6%,0.05%,0.25%

SMILES,inhibition [1],inhibition [2],inhibition [3]
CCNC1=NC2=C(CC(C(C)(C)C)CC2)C2(CCC(C(C)(C)C)CC2)S1 (stereo not given),4.57%,4.3%,1.15%
OC(CN(Cc1ccccc1)Cc1ccccc1)Cn1c2ccc(Cl)cc2c2cc(Cl)ccc21 (stereo not given),-0.34%,0.27%,1.37%
CCCCN1CCN(CC(O)CNC(=O)Nc2ccc(Cl)cc2)CC1 (stereo not given),2.88%,3.59%,1.81%
N#Cc1ccc(N/C(=N\c2ccccc2Br)N(C2CCCCC2)C2CCCCC2)c(O)c1,6.11%,4.65%,5.56%
FC(F)(F)COc1ccc2ccccc2c1CCNCCCCNCCc1c(OCC(F)(F)F)ccc2ccccc12,105%,103%,107%
O=S(=O)(NCCN1CCCC1)c1ccc(-c2ccc(CNC3Cc4ccccc4C3)cc2)cc1F,6.55%,13.9%,5.36%
OCCNc1nc(Nc2ccc(F)cc2)nc2ccccc12,3.51%,3.35%,2.07%
NC(=O)c1ccc(NCC(=O)Nc2cccc(-c3cccc(-c4nc5ccccc5[nH]4)c3)c2)cc1,2.82%,4.21%,0.95%
c1cc(CNCCc2ccncc2)cc(-c2csc(-c3nc4ccccc4[nH]3)c2)c1,0.51%,-1.59%,1.05%
CC1CNC(c2ccc(NC(=O)c3ccc(C(=O)Nc4ccc(C5=NC(C)CN5)cc4)cc3)cc2)=N1 (stereo not given),8.16%,7.31%,0.91%
CNC(=O)c1cnc(Nc2ccc3[nH]c(=O)[nH]c3c2)nc1Nc1cccc(OC(C)C)c1,-0.17%,-0.76%,-0.26%
COc1cc(Cc2c(C)nc3nc(N)nc(N)c3c2C)c(Br)c(OC)c1OC,5.54%,8.22%,4.73%
CC(C)CNCc1cccc(-c2cccc(CN(CCN(C)C)C(=O)Nc3ccccc3)c2)c1,2.46%,4.17%,0.55%
CN1CCC(N2CCC(Oc3cccc(C(=O)NCCCC4CCCC4)c3)CC2)CC1,10.9%,10.4%,10.3%
C=CCc1cc(C2CCN(CCCCNC(=O)c3ccc(-c4ccc(C#N)cc4)cc3)CC2)c(OCC(N)=O)c2c1CCCC2,0.81%,2.67%,3.22%
Cc1noc(C)c1-c1cccc(CNCc2cccc(-c3ccc(-c4nc5ccccc5[nH]4)cc3)c2)c1,0.58%,-1.28%,-1.53%
CC(O)c1cccc(-c2ccc(Nc3ccnc4cc(-c5nccs5)ccc34)cc2)c1 (stereo not given),4.55%,4.09%,4.15%
COc1ccc2nccc([C@@H](O)CN3CCC(NC(=O)C(c4cc5ccccc5s4)N4CCN(c5ccccc5OC)CC4)CC3)c2c1 (stereo not given in full),1.84%,1.89%,0.56%
CCCCCCC1(C)N=C(N)N=C(N)C1c1ccc(Cl)c(Cl)c1 (stereo not given),1.71%,1.39%,0.06%
Cc1cccc(C(=O)Nc2ccnc(N3CCC(N(C)Cc4cccc(C#N)c4)CC3)c2)c1,4.5%,5.56%,4.5%
Cc1cc(C)cc(Oc2c(C(F)(F)F)oc3c(CN4CC(C)OC(C)C4)c(O)ccc3c2=O)c1 (stereo not given),-0.42%,-1.36%,1.31%
COC(=O)c1ccc(CN2CCC(N(Cc3cccc(Oc4ccccc4)c3)S(=O)(=O)c3ccc(NC(C)=O)cc3)CC2)cc1,0.23%,0.78%,0.32%
